Screens: PubChem BioAssay, several laboratories
KKLEB cytotox: cytotoxicity in KKLEB CF airway cells, primary screen, cytotoxicity control for CF NF-kB inhibitor project, cell-based, uHTS, fluorescence assay plates | AID 602141, 2011 | hit rate 0.36% among 360,000 | activity change (cytotoxicity), % at 5 µM | KKLEB CF airway cells viability, ATPlite luminescence, overnight; active compounds read low; cells stimulated with P. aeruginosa culture filtrate;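 active = corrected activity change at or below -50% at 5 µM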
EWS-Fli inh: EWS/Fli-driven NR0B1 reporter inhibitors, primary screen, A673 cells, NR0B1 luciferase, luminescence, MLPCN library; viability-normalised; inhibition, % at 12.6 µM; hit rate 0.67% among 350,000;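 active = mean inhibition of at least 50% after viability correction, with every replicate also passing that limit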;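 note: firefly luciferase signal divided by Alamar Blue viability fluorescence both relative to DMSO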
HIF-2a block: HIF-2a reporter inhibitors, primary screen, luminescence, 786-0 RCC cells. 786-0 RCC cells HIF-2a reporter, luciferase luminescence, overnight. inhibition, % at 18.8 µM. hit rate 0.72% among 360,000. AID 624352, 2012;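 active = inhibition of the luminescence signal of 40% or more relative to plate controls, in a single-dose primary screen at 18.75 µM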
PAX8 inh HTS: inhibitors of PAX8-driven TPO luciferase reporter, primary screen, RMG-I cells, single concentration | SteadyGlo, 24 h | inhibition, % at 12.6 µM | hit rate 1.2% among 360,000;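 active = mean replicate inhibition at least 60% with every replicate also reaching 60%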;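 note: luciferase light reporting Pax8 driven TPO promoter activity; plate controls were median of neutral control wells for no effect and mitoxantrone controls for full effect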
CF NFkB inh: inhibitors of PAF-induced NF-kB signaling, primary screen, cell-based, GFP fluorescence, uHTS | KKLEB NF-kB-GFP reporter, GFP fluorescence overnight | inhibition, % at 5 µM | hit rate 0.86% among 360,000 | AID 588850, 2011;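 active = at least 50% inhibition at 5 µM, scaled per plate between neutral and stimulator controls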;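 note: PAF is a Pseudomonas aeruginosa culture filtrate used as stimulus; plate controls were PAF-stimulated DMSO wells for no effect and unstimulated DMSO wells for full effect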
An asterisk follows results filed as active; x = not tested or not shown. Only some compounds are listed: those with a hit (about 2.1% of all), similar ones and a draw of the others.

SMILES | KKLEB cytotox | EWS-Fli inh | HIF-2a block | PAX8 inh HTS | CF NFkB inh
Cc1cccc2c(CC(=O)Nc3ccccc3)noc12 | -12 | -5 | 6 | 64* | -6
COc1cc(/C=N/Nc2nnc3c(n2)[nH]c2ccccc23)ccc1O | -3 | 27 | 0 | 80* | 0
CCOc1ccc(N(CC(=O)Nc2ccccc2OCC)S(=O)(=O)c2c(C)noc2C)cc1 | -29 | 42 | 18 | 80* | 44
Cc1ccc(S(=O)(=O)N(C)C[C@H]2Oc3ccc(NC(=O)Nc4ccc(C(F)(F)F)cc4)cc3CC(=O)N([C@H](C)CO)C[C@@H]2C)cc1 | x | -4 | x | 82* | x
Cc1noc(C)c1NC(=O)N(C)C[C@H]1Oc2c(NC(=O)c3nc4ccccc4s3)cccc2C(=O)N([C@@H](C)CO)C[C@H]1C | x | -24 | x | x | x
COc1ccc(/C=N/NC(=O)CCC(=O)Nc2ccccc2)cc1OC | -10 | 9 | 1 | -4 | 6
Cc1ccc(S(=O)(=O)/N=C2\C=C(Nc3ccc(O)cc3)C(=O)c3ccccc32)cc1 | -80* | x | 70* | x | 83*
C=CCC[C@@H](Cc1ccc(F)cc1)C(=O)OC[C@@H](Cc1c[nH]c2ccccc12)NC(=O)[C@@H](CC=C)CC(=O)N[C@@H](CO)Cc1ccccc1 | 13 | 6 | 2 | 24 | 10
CCC(=O)Nc1ccc2c(c1)C(=O)N(C)[C@H]1CC[C@H](CC(=O)Nc3c(F)cccc3F)O[C@@H]1CO2 | x | 1 | x | -1 | x
COc1ccc(CN(C)C[C@H]2OCCCC[C@H](C)Oc3ccc(NC(=O)c4ccncc4)cc3C(=O)N([C@H](C)CO)C[C@H]2C)cc1 | x | 0 | x | 10 | x
CCCCCCn1c2c(c(=N)c3c1CCC3)CCC2 | -44 | x | -4 | x | 32
COc1ccc([C@@H]2C[C@H]3CN(c4ccccc4)C(=O)[C@]34CCCN24)c(OC)c1OC | -8 | 6 | 19 | -15 | 5
CCCCCCCCCC[n+]1cccc2c3ccccc3ccc21 | -50* | 40 | 7 | 81* | 49
O=C(C[C@H]1C[C@@H]2c3cc(NC(=O)NC4CCCC4)ccc3O[C@@H]2[C@H](CO)O1)NCCN1CCCCC1 | x | -8 | x | -22 | x
O=C(CNC(=O)c1nn(Cc2ccccc2)c(=O)c2ccccc12)Nc1ccc(F)c(F)c1F | -56* | 9 | -8 | -2 | 47
N#C[C@@H]1[C@@H](c2ccc(-c3ccccc3F)cc2)[C@@H](CO)N1C(=O)Cc1ccccc1 | x | -59 | x | 5 | x
C[C@@H]1CN([C@@H](C)CO)C(=O)c2cccc(NC(=O)NC3CCCCC3)c2O[C@H]1CN(C)C(=O)Nc1ccc(F)cc1 | x | -10 | x | -4 | x
Cc1cc(C)c2nc3sc(C(=O)N4CCOCC4)c(N)c3cc2c1 | -18 | 48 | -134 | 69* | 39
c1ccc(-c2cn3c4c(sc3n2)CCCC4)cc1 | -58* | 54* | 19 | 8 | -28
COCC(=O)Nc1ccc2c(c1)C(=O)N(C)[C@H]1CC[C@@H](CC(=O)NCCc3ccncc3)O[C@@H]1CO2 | x | -2 | x | -20 | x
CN(C)c1ccc2c(c1)[C@@H]1C[C@@H](CC(=O)NCc3ccc(-c4ccccc4)cc3)O[C@@H](CO)[C@@H]1O2 | x | 55* | x | 16 | x
CCS(=O)(=O)N[C@H]1CC[C@H](CC(=O)NCc2ccc(F)cc2)O[C@H]1CO | x | -3 | x | -8 | x
COc1cccc(C#Cc2ccc([C@H]3[C@@H](C#N)N(C(=O)c4ccccn4)[C@@H]3CO)cc2)c1 | x | -39 | x | 76* | x
Cc1ccc(S(=O)(=O)N(C)C[C@@H]2Oc3ccc(NC(=O)Nc4c(C)noc4C)cc3CC(=O)N([C@@H](C)CO)C[C@@H]2C)cc1 | x | -2 | x | 7 | x
CC(=O)Nc1ccc(-c2ccnc3c2CC(C(=O)NCc2cccc(Cl)c2)O3)cc1 (stereo not given) | -29 | 70* | 4 | x | 22
Cc1noc(C)c1S(=O)(=O)Nc1ccc2c(c1)CC(=O)N([C@H](C)CO)C[C@@H](C)[C@@H](CN(C)Cc1ccc(Cl)c(Cl)c1)O2 | x | -2 | x | 6 | x
